Only some compounds are listed: those with a hit (about 3.3% of all), similar ones and a draw of the others.
Giardia FBPA inh = Giardia lamblia aldolase inhibition. Potency, µM (top dose mostly 59.6 µM), hits mostly inhibitors. purified Giardia FBPA. 290,000 tested, 0.71% active. A8B2U2. AID 2451; also: nearly all actives have a fitted effect of over 55% in size
Target sequence (A8B2U2 whole entry, looked up): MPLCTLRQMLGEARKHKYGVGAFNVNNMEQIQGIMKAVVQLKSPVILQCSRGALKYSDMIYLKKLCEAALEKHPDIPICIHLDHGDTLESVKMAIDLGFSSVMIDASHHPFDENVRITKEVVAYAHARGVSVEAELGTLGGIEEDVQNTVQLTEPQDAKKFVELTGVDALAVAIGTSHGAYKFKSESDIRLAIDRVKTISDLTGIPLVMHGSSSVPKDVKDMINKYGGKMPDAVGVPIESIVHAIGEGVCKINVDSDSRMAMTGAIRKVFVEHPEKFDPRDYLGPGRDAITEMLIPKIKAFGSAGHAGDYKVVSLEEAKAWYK
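Giardia FBPA (40 nM reagent) was preincubated 10 min at RT with compound (up to 57.5 uM final), then substrate plus GAPDH/TPI/NAD/arsenate coupling system with diaphorase/resazurin was added; resorufin fluorescence (525/598 nm) was read after 20 min.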
LmPK inhibitor = LmPK (Leishmania mexicana) enzyme inhibition; Potency, µM (titrated, usually from 57.5 µM), actives largely listed as inhibitors; purified LmPK, Kinase-Glo ATP luminescence, 1 h; Q27686; 290,000 tested, 0.37% active; AID 1721
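ATP generated from ADP (0.1 mM) and PEP (0.5 mM) by 0.1 nM LmPK over 1 h at room temperature (pH 7.2 imidazole buffer) was detected by coupled luciferase luminescence. Values were normalized to uninhibited and no-enzyme wells.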
Tb PYK inh = blocks Trypanosoma brucei pyruvate kinase; TbPYK enzyme, Kinase-Glo Plus ATP luminescence, 45 min; Potency, µM (series often up to 76.8 µM), hits mostly inhibitors; 410,000 tested, 0.12% active; AID 624173; also: nearly all actives have a fitted effect of over 50% in size
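Quantitative HTS: titrated library compounds versus trypanosomal pyruvate kinase in TEA buffer (pH 7.2) containing KCl, MgCl2, BSA and Tween-20. Reactions were initiated with ADP, 130 uM final. Kinase-Glo Plus luminescence was read after 45 min at RT.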
Sm TGR inh = inhibitors of Schistosoma mansoni thioredoxin glutathione reductase; AID 485364; purified TGR, DTNB reduction, TNB absorbance 405 nm; Potency, µM (top dose mostly 114 µM), usual class: inhibitors; 360,000 tested, 3% active; also: nearly all actives have a fitted effect of over 60% in size
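TGR 20 nM + NADPH 100 uM (dispensed conc.), cpd preinc 15 min RT; start with NADPH (500 uM addition) then DTNB (15 mM addition). Kinetic TNB absorbance, 405 nm filter. Four-parameter Hill fit across titration.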
RE007 growth inh = less growth of the S. pombe RE007 Vpr strain; S. pombe RE007 Vpr strain, BacTiter-Glo ATP luminescence, 24 h; Potency, µM (top dose mostly 92.2 µM), usual class: inhibitors; 360,000 tested, 0.21% active; active = well fitted falling curve with a large enough effect; inconclusive = small, poorly fitted or top-dose-only effect; inactive = no such curve, though single readings can be large or run the other way; also: nearly all actives have a fitted effect of over 50% in size
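Fission yeast RE007 carrying one integrated HIV-1 vpr copy, seeded at OD 0.01 in PMG+AL medium with 23 nL pinned compound. Grown 24 h at 30 degrees; viability read by BacTiter-Glo luminescence after 5 min.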
Large screens that a line does not name were inactive. Unless noted, calls follow the shape of the dose curve; as a rule, active = well fitted curve in the direction sought with a large enough effect; inconclusive = small, poorly fitted or top-dose-only effect, or another doubt; inactive = no such curve, though single readings can be large; an effect the other way counts as inactive or inconclusive.

COc1ccc([N+](=O)[O-])c(S(=O)(=O)c2ccc(Cl)cc2)n1	Sm TGR inh inconclusive, RE007 growth inh 13µM
CC(C)C(NC(=S)NCc1ccccc1)C(=O)O (configuration not stated)	none
S=C(Nc1ccccc1)Nc1ccc(Br)cc1	Sm TGR inh inconclusive
CCOC(=O)C(NC(=O)CCl)(Nc1sc(C)c(CC)c1C#N)C(F)(F)F (configuration not stated)	Sm TGR inh 16µM
Cc1ccc(N2C(=O)N(CC(=O)N3CCc4ccccc43)C(=O)C2C)cc1 (configuration not stated)	none (no result: Giardia FBPA inh, LmPK inhibitor, Sm TGR inh)
Cc1cc2cc(CNC(=O)c3ccc(Br)o3)ccc2n1C	Giardia FBPA inh inconclusive, Sm TGR inh 14µM
CCN1CCN(S(=O)(=O)c2ccc(Cl)c(C(=O)NC(C)c3ccccc3Cl)c2)CC1 (configuration not stated)	none (no result: Giardia FBPA inh, LmPK inhibitor)
O=C(Cn1c(NCCO)nc2ccccc21)NCCc1ccc(F)cc1	none
CCOC(=O)c1sc(C)c2c(=O)n(CC)nnc12	none
S=c1[nH]nc(Cc2cccs2)n1-c1cccc2ccccc12	LmPK inhibitor 7.94µM, Tb PYK inh inconclusive (no result: RE007 growth inh)
COCCCNC(=O)c1ccc(-c2nc(CS(=O)(=O)c3ccc(C)cc3)c(C)o2)cc1	Sm TGR inh 25µM (no result: Giardia FBPA inh, LmPK inhibitor, RE007 growth inh)
COc1ccc(N2C(=O)CC(Sc3ccccc3C(=O)O)C2=O)c([N+](=O)[O-])c1 (configuration not stated)	Sm TGR inh 11.2µM
COC(=O)c1ccc(C2Nc3cccc4cccc(c34)N2)cc1	Sm TGR inh inconclusive
Cc1ccc(CN2CCNC(=O)C2CC(=O)N(C)C2CCOCC2)cc1 (configuration not stated)	Giardia FBPA inh inconclusive, Sm TGR inh 45µM
O=C1CCC/C(=N/Nc2ccc(Cl)cc2)C1	Giardia FBPA inh inconclusive, Sm TGR inh 13µM
CC(C)=C1C2CCC1C1C(=O)N(c3ccc4c(c3)OCO4)C(=O)C21 (configuration not stated)	none (no result: RE007 growth inh)
CCc1nc2c(OCc3ccccc3C)cccn2c1N(C)C(=O)c1ccco1	none (no result: Giardia FBPA inh, LmPK inhibitor, Sm TGR inh)
CN(C(=O)c1ccco1)c1nc2c(s1)CCCC2	LmPK inhibitor 25.1µM, RE007 growth inh inconclusive
CC(=O)Nc1ccc2c(c1)N(C(C)=O)c1ccccc1CC2	none
CCCCN(C)CCn1c(=S)[nH]c2cc(OCC)c(OCC)cc2c1=O	none
CN(CC1CCOCC1)C(=O)CC1C(=O)NCCN1Cc1cccc(C(F)(F)F)c1 (configuration not stated)	Giardia FBPA inh inconclusive, Sm TGR inh 45µM
COc1ccccc1C(c1c(N)n(C)c(=O)n(C)c1=O)C(C)[N+](=O)[O-] (configuration not stated)	RE007 growth inh inconclusive
Cc1cc(C)cc(N2C(=O)CC(Sc3ccccc3C(=O)O)C2=O)c1 (configuration not stated)	Sm TGR inh 1.26µM, RE007 growth inh 11.2µM
Cc1cccc(C(=O)NCC(=O)OCC(=O)NC2CCCCCCC2)c1	none (no result: Giardia FBPA inh, LmPK inhibitor)
CCOc1ccc(N/C(=C(/C(Cl)=C(Cl)Cl)[N+](=O)[O-])n2cncn2)cc1	Giardia FBPA inh inconclusive, Sm TGR inh 11µM (no result: Tb PYK inh, RE007 growth inh)
CC/C(=N\NC(=O)c1csc(C)c1C)c1cccs1	none
C/C(=N\Nc1ccc(S(N)(=O)=O)cc1[N+](=O)[O-])c1ccco1	Sm TGR inh 40µM
COc1ccc(S(=O)(=O)N(CC(=O)N2CCOCC2)Cc2ccccc2)cc1	none
COC(=O)c1cccc(C#CC(NP(=O)(c2ccccc2)c2ccccc2)c2ccccc2)c1 (configuration not stated)	Sm TGR inh 11µM
CCOC(=O)C(Cc1ccccc1)C(=O)Nc1ccc(NC(=O)C(Cc2ccccc2)C(=O)OCC)cc1 (configuration not stated)	none
Cc1cc(NC(=O)CSc2ncnc3sccc23)no1	none
C#CCOCCOCCOCCNc1nc(N2CCN(C(=O)CCCCCCCCCCNC(=O)[C@H]([C@@H](C)CC)n3cc(CCCCCN)nn3)CC2)nc(N2CCN(C(=O)CCCCCCCCCCNC(=O)[C@H](CO)n3cc(CCCCCN)nn3)CC2)n1	Sm TGR inh inconclusive (no result: Giardia FBPA inh, LmPK inhibitor)
[O-]/C(=C(\C(=S)Nc1cccc2ccccc12)[n+]1ccccc1)c1ccc(OC(F)F)cc1	Giardia FBPA inh 22µM
N#Cc1cc2c(nc1SCc1cccnc1)CCCC2	Tb PYK inh inconclusive
COc1ccc2c(c1OC)C(=O)OC2Nc1nc(-c2cc3ccccc3oc2=O)cs1 (configuration not stated)	LmPK inhibitor 22µM, RE007 growth inh inconclusive
Nc1nc(-c2ccc(Br)cc2)cs1	none
O=C(c1cccs1)N1CCN(Cc2cn[nH]c2-c2ccc(F)cc2F)CC1	none
Cc1ccc(S(=O)(=O)Nc2cc(C(C)C)c(O)cc2C)cc1	none
Nc1nc(CCl)nc(Nc2ccccc2)n1	Sm TGR inh 40µM
CC1(C)Cc2noc(N)c2C(C)(C)N1O	Sm TGR inh 2.8µM
CC(C)=C1C2C=CC1C1C(=O)N(c3ccc4c(c3)OCO4)C(=O)C21 (configuration not stated)	Sm TGR inh 20µM, RE007 growth inh 32µM
CCS(=O)(=O)C1=NN2C(=N)/C(=C\c3ccc(OS(=O)(=O)c4ccccc4)cc3)C(=O)N=C2S1	Sm TGR inh 45µM (no result: Giardia FBPA inh)
O=C(CC1C(=O)NCCN1Cc1cccc(Oc2ccccc2)c1)NCC1CCOCC1 (configuration not stated)	none (no result: Sm TGR inh)
Cc1cc(C(=O)NCC(=O)OCC(=O)Nc2ccc(OC(F)F)cc2)ccc1[N+](=O)[O-]	none
COc1nc(-c2ccc3c(c2)OCO3)n(-c2ccc(NC(=O)CSc3ccccc3)cc2)n1	none (no result: Giardia FBPA inh, LmPK inhibitor, Sm TGR inh, RE007 growth inh)
O=C(Nc1ccc([N+](=O)[O-])cn1)C1CC1	none
COC(=O)C1=C(c2c(C)noc2C)C[C@@H]2CC[C@H]1N2C(=O)N1CCOCC1	Sm TGR inh 50µM (no result: Giardia FBPA inh, LmPK inhibitor)
COc1ccc2c(c1)NC(C)(C)C=C2C	Giardia FBPA inh inconclusive, Sm TGR inh 39.8µM
COc1ccc2c(c1O)C(=O)c1ccccc1C2=O	none (no result: Tb PYK inh, RE007 growth inh)
CCOc1ccccc1NC(=O)CSc1nnc(-c2ccccc2Cl)n1Cc1ccco1	Sm TGR inh 50µM
COc1ccc2cc(CCNC(=O)c3ccc(Br)o3)c(=O)[nH]c2c1	Sm TGR inh inconclusive
O=C(OCC(=O)N1CCCC1=O)c1cc(Cl)ccc1O	RE007 growth inh 16µM (no result: Giardia FBPA inh, LmPK inhibitor)
CCN(CC)S(=O)(=O)c1cc(C(=O)Nc2cc(C)on2)ccc1Cl	none (no result: Giardia FBPA inh)
O=C(O)C1CCN(c2ccc(S(=O)(=O)N3CCCCC3)cc2[N+](=O)[O-])CC1	none (no result: Giardia FBPA inh, LmPK inhibitor)
